High-throughput results as filed in PubChem.
A selection: hits, their analogues and other compounds. The true share with any hit is near 2.6%.
HBB splicing: qHTS Assay for Modulators of Hemoglobin Beta Chain Splicing; hit rate 0.06% among 65,000; HBB splicing reporter cell assay, activation; EGFP reporter with mutant IVS2-654 intron; response scale: normalised to 500 nM splice-correcting PNA; Potency, µM (highest dose often 46.1 µM), usual class: activators
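Compounds were applied for 2 days to HeLa EGFP-654 cells, 500/well in Optimem with 2% FCS. The reporter's EGFP is disrupted by mis-splicing of beta-globin intron IVS2-654. Readout: summed well GFP fluorescence from 488 nm laser scanning; reference was 500 nM antisense […] 654 PNA.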
PK Bst: Pyruvate Kinase | purified pyruvate kinase, luminescence ATP production; ribose 5-phosphate activator present at AC10 | Potency, µM | hit rate 1.2% among 51,000; in the data active means potency below about 11 µM; inconclusive means mostly about 12 µM to 25 µM;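 the screen sought inhibitors and activators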
FLuc inh: qHTS Assay for Inhibitors of Firefly Luciferase; Luciferin 4-monooxygenase (Photinus pyralis), P08659; purified firefly luciferase, luminescence, 8 min; Potency, µM (series often up to 57.1 µM), hits mostly inhibitors; hit rate 2.2% among 72,000; AID 411, 2009; further: nearly all actives have a fitted effect of over 40% in size
Target sequence (P08659 whole entry, looked up): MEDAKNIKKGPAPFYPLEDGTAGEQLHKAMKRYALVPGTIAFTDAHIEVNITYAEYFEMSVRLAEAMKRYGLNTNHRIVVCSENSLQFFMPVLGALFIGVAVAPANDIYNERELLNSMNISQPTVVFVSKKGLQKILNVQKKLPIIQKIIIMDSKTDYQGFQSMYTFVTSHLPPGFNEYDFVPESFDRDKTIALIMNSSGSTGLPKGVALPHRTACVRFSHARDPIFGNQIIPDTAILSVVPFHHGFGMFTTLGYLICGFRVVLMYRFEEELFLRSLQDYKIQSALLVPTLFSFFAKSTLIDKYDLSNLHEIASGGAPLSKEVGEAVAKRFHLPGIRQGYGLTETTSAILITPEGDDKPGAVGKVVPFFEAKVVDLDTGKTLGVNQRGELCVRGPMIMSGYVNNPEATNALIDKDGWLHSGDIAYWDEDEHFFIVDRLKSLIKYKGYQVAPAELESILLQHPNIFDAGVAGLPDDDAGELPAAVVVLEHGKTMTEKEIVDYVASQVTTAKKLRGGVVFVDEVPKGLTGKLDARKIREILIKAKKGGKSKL
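Firefly luciferase (PKLight detection mix) with 10 uM ATP in pH 7.2 imidazole buffer (KCl, MgCl2, Tween 20, BSA). Compounds tested across a concentration series (qHTS). Luminescence read after 8 min at ambient temperature.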
GFP derepression: qHTS Assay for Epigenetic Modulators; mouse C127i GFP locus derepression, cytometry, 30 h; hit rate 0.09% among 68,000; Potency, µM (top dose mostly 46.1 µM); AID 597, 2007
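Locus derepression in mouse mammary C127i cells whose integrated CMV-GFP reporter is normally silent; GFP expression after 30 h compound treatment was quantified by counting fluorescent cells.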
Of the large screens only hits and unclear results are named; the others gave an inactive call. Unless noted, the call rests on the fitted dose curve; in most records, active means well fitted curve in the direction sought with a large enough effect; inconclusive means small, poorly fitted or top-dose-only effect, or another doubt; inactive means no such curve, though single readings can be large; an effect the other way counts as inactive or inconclusive.

COc1ccc(-c2nc3c(Br)c(N)c(Br)cc3o2)cc1	PK Bst inconclusive, FLuc inh 2.51µM (no result: HBB splicing)
CCCN1C=CC(=C2C(=O)c3ccccc3C2=O)C=C1	FLuc inh 0.159µM (no result: PK Bst)
NC(=O)c1c(NC(=O)c2cc3ccccc3o2)sc2c1CCC2	FLuc inh 3.16µM (no result: PK Bst)
O=c1c(CCc2ccccc2)nc2cnc(Oc3ccccc3)nc2n1C[C@H]1CCCO1	none (no result: PK Bst)
COc1ccc2c(c1OC)C(=O)N1c3cccc(Cl)c3C(=O)OC21 (stereo unspecified)	none
C[N+]1(CCC(=O)c2ccco2)CC2CCC(CC2)C1 (stereo unspecified)	none (no result: PK Bst)
COc1ccc(Oc2ncc3nc(C)c(=O)n(C)c3n2)cc1	none (no result: PK Bst)
CC(C)CO/N=C1/[C@H]2O[C@@H]2[C@@H](O)[C@H]2[C@H]1CCn1c(=O)n(C)c(=O)n12	none (no result: PK Bst, GFP derepression)
Cc1ccc(C(=O)Nc2sc3c(c2C(=O)O)CCCCC3)o1	FLuc inh 20µM
O=Nc1c2nc3ccccc3n(O)c-2c2ccccc12	PK Bst 7.25
Cc1ncsc1C(=O)Nc1nc2c(s1)CCCC2	FLuc inh 20µM (no result: HBB splicing)
C=C(CC(=O)O)C(=O)O (tested in a mixture with another compound)	none (no result: PK Bst)
Cc1ccc2c(c1)[C@H]1OCC[C@H]1[C@@H](c1ccncc1)N2	none (no result: PK Bst)
O=C(CC1Oc2ccccc2NC1=O)NCc1ccccc1 (stereo unspecified)	none (no result: PK Bst)
Cc1cc2nc(SC(C)C(=O)O)[nH]c2cc1C (stereo unspecified)	FLuc inh 10µM (no result: PK Bst)
S=C(c1ccc(-c2cccc(Cl)c2)o1)N1CCOCC1	FLuc inh 12.6µM (no result: PK Bst)
CCOc1ccc(-c2nc(-c3ccccc3C)no2)cc1	PK Bst 7.99, FLuc inh 2µM
COCCCn1c(SCC(=O)OC2CCCCC2)nnc1-c1ccco1	FLuc inh 25.1µM (no result: PK Bst)
Cc1cccc2nc(CSCc3ccco3)cn12	FLuc inh 25.1µM (no result: PK Bst)
Cc1nnc2n(Cc3ccccc3)c(=O)c3c4c(sc3n12)CCCC4	none (no result: HBB splicing)
C[C@@H]1Oc2ccc(C(=O)C[C@@H](C(=O)O)c3ccc4c(c3)OCO4)cc2O1	none (no result: PK Bst)
O=C(CN1C(=O)c2cccc3cccc1c23)Nc1cccnc1	PK Bst 10
CO[C@@H]1COC(=O)[C@H](C)NC(=O)C/C=C\[C@@H](C)[C@H](OC)COC(=O)[C@H](C)NC(=O)C/C=C\[C@H]1C	none (no result: PK Bst, GFP derepression)
COc1ccc(NC(=O)Nc2cccc(C)n2)cc1	FLuc inh 16µM (no result: PK Bst, GFP derepression)
CN1CCN(c2ncnc3ccc(-c4ccccc4C(F)(F)F)cc23)CC1	none (no result: PK Bst)
CN(C)Cc1ccccc1-c1nccc(NCc2cccs2)n1	none (no result: PK Bst)
CCN(CC)S(=O)(=O)c1ccc(-c2nnc(SCc3nnc(-c4ccccc4)o3)o2)cc1	none
CC(=O)N(C)c1ccc(NC(=O)c2ccco2)cc1	PK Bst inconclusive
FC(F)(F)c1ccccc1-c1nccc(N2CCNCC2)n1	none (no result: PK Bst)
CC(C)NC(=O)C1CCCN(c2nnc(-n3cccc3)s2)C1 (stereo unspecified)	none (no result: PK Bst)
CCOC(=O)c1sc(NC(=O)c2ccc3ncsc3c2)nc1C	none (no result: PK Bst, GFP derepression)
O=C(Nc1ccc(-c2nc3ccccc3o2)cc1)C1CCCO1 (stereo unspecified)	PK Bst 6.3, FLuc inh 5µM
COc1ccccc1NC(=O)CSc1nnc(-c2ccccn2)n1Cc1ccco1	none (no result: PK Bst)
Cn1c(CNc2nc3ccccc3n2C)nc2ccccc21	none (no result: PK Bst)
CCOC(=O)c1ccc2nc(NC(=O)c3cccs3)sc2c1	FLuc inh 7.94µM
CCc1cccc(NC(=O)Nc2cccs2)c1	FLuc inh 15.8µM (no result: PK Bst)
Oc1c(-c2cc(-c3ccco3)[nH]n2)ccc2ccccc12	PK Bst 8.3, FLuc inh 7.9µM
COc1ccc(-n2nc(C(=O)NCC(=O)N3CCN(c4ccccn4)CC3)c3ccccc3c2=O)cc1	PK Bst 8.2, FLuc inh 3.2µM
Brc1ccc(-c2cnc(-c3cccs3)o2)cc1	PK Bst 1.3, FLuc inh inconclusive (no result: HBB splicing)
OC[C@H](S)CS	GFP derepression 3.16µM (no result: PK Bst)
Cc1cc2nc(SCCN3CCCC3)[nH]c2cc1C	none (no result: PK Bst)
CS(=O)(=O)c1ccc2nc(NC(=O)c3ccco3)sc2c1	FLuc inh 3.98µM (no result: PK Bst, GFP derepression)
C/C(O)=C(/N=O)C(=O)Nc1ccccc1	none
C[C@@]12C=CC(=O)C=C1CC[C@@H]1[C@@H]2[C@H](O)C[C@]2(C)[C@@H]1CC[C@]2(O)C(=O)CO	none (no result: PK Bst)
OC[C@@H]1O[C@@H](n2cnc3c(Nc4ccccc4)ncnc32)[C@@H](O)[C@H]1O	none (no result: PK Bst)
Brc1cccc(-c2nnc(-c3ccccc3)o2)c1	FLuc inh 15.8µM
